One test has as its system Staphylococcus aureus. Description: Antibacterial activity against Staphylococcus aureus MRSA ATCC 43300 (CO-ADD:GP_020); MIC in CAMBH media using NBS plates, by Resazurin F(560/590). The class given is functional. Particulars: Concentration 20 uM, ASSAY_TEST Inhibition of Bacterial Growth, detection method Resazurin, Fluorescence (ex560/em590), MEDIA CAMHB, plate type 384well, CORNING #3640, time 18 hr. In general terms: Alamar Blue is a resazurin reagent that responds to reducing activity.

The subject of a further test is Acinetobacter baumannii. Description: Antibacterial activity against Acinetobacter baumannii ATCC 19606 (CO-ADD:GN_034); MIC in CAMBH media using NBS plates, by Resazurin F(560/590). The class given is functional. Particulars: Concentration 20 uM, ASSAY_TEST Inhibition of Bacterial Growth, detection method Resazurin, Fluorescence (ex560/em590), MEDIA CAMHB, plate type 384well, CORNING #3640, time 18 hr.

A further test deals with Escherichia coli. Put plainly: Antibacterial activity against Escherichia coli ATCC 25922 (CO-ADD:GN_001); MIC in CAMBH media using NBS plates, by Resazurin F(560/590). It counts as functional. The following applies: Concentration 20 uM, ASSAY_TEST Inhibition of Bacterial Growth, detection method Resazurin, Fluorescence (ex560/em590), MEDIA CAMHB, plate type 384well, CORNING #3640, time 18 hr.

The test system of a further test is Klebsiella pneumoniae. The following applies: Concentration 20 uM, ASSAY_TEST Inhibition of Bacterial Growth, detection method Absorption (OD600), MEDIA CAMHB, plate type 384well, NBS, CORNING #3640, time 18 hr.
Another test deals with Candida albicans. The following applies: 20 µM.
The subject of the next test is Cryptococcus neoformans. The following applies: Concentration 20 uM, ASSAY_TEST Inhibition of Fungal Growth, detection method Resazurin, Absorption (OD600-OD570), plate type 384well, NBS, CORNING #3640.

Values joined by “and” are separate entries in the source; they are usually repeats but may differ in a detail not shown here. Identical values can stand only once. For some assays here: Results with a measured potency or affinity are listed apart.

A word on the Inhibition: it is the drop in the measured response relative to a control, in per cent. Consider `CC1(C)N=C(N)N=C(N)N1c1cccc(CN)c1.CCS(=O)(=O)O`, for which the Inhibition in the test on Staphylococcus aureus is 8.6%; in the test on Acinetobacter baumannii, -6.92%; with Escherichia coli, 11.68%; in the test with Klebsiella pneumoniae, 13.8%; with Candida albicans, 2.57%; in the test with Cryptococcus neoformans, -7.41%.

With `OC(COc1cccc2ccccc12)CN1CCN(c2ccc(Cl)cc2)CC1` (centres undefined), the Inhibition is 7.27% and -7.63% in the test with Staphylococcus aureus (18 h, 20 µM); 6.27% and 10.91% in the test on Acinetobacter baumannii (18 h, 20 µM); 26.3% and 15.3% with Klebsiella pneumoniae (20 µM); 1.46% and -1.63% with Candida albicans; -9.84% and -9.74% with Cryptococcus neoformans (20 µM).

On to `O=C(O)c1nn(-c2ccccc2-c2nnc(O)nc2O)c(=O)[nH]c1=O`, for which the Inhibition in the test on Staphylococcus aureus came out at 28.61%; in the test on Acinetobacter baumannii, 10.46%; in the test with Escherichia coli it was 9.27%; in the test with Klebsiella pneumoniae it was 22.91%; with Candida albicans, 1.7%; in the test with Cryptococcus neoformans it was 4.78%.

`Clc1ccc(Nc2nnc(-c3ccc4c(c3)OCO4)o2)cc1`: the Inhibition in the test with Staphylococcus aureus was -8.18%; in the test with Acinetobacter baumannii, 6.42%; in the test with Escherichia coli it was 9.52%; in the test on Klebsiella pneumoniae, 10.29%; with Candida albicans it was 4.12%; in the test on Cryptococcus neoformans, 44.25%.

For the compound `OCC1(CO)COC2(CCCC2)N1`, the Inhibition in the test on Staphylococcus aureus was 5.01%; in the test with Acinetobacter baumannii, 0.7%; with Escherichia coli it was 4.05%; in the test with Klebsiella pneumoniae, 19.67%; in the test with Candida albicans it was -1.93%; with Cryptococcus neoformans, -8.24%.

As to `Cc1cc(C)n(C(=N)NC(=O)c2ccc([N+](=O)[O-])cc2)n1`, the Inhibition in the test on Staphylococcus aureus was 1.83%; in the test with Acinetobacter baumannii it was 1.39%; in the test with Escherichia coli, -7.33%; with Klebsiella pneumoniae, 8.27%; with Candida albicans, 3.88%; with Cryptococcus neoformans it was 44.63%.

`CCOc1ccc(S(=O)(=O)c2ccc(C)cc2)c2c1no[n+]2[O-]`: the Inhibition with Staphylococcus aureus is 12.11%; in the test with Acinetobacter baumannii it was 5.81%; with Escherichia coli, 11.8%; in the test with Klebsiella pneumoniae it was 9.49%; in the test with Candida albicans it was 1.5%; with Cryptococcus neoformans it was -13.62%.

Consider `Cc1ccc(N2CCN(CC(O)COc3cccc(C)c3)CC2)cc1` (centres undefined), for which the Inhibition is 10.15% with Staphylococcus aureus; -11.82% in the test on Acinetobacter baumannii; 15.19% in the test on Escherichia coli; 10.88% with Klebsiella pneumoniae; -0.24% with Candida albicans; -16.06% in the test with Cryptococcus neoformans.

On to `Cc1cc(O)c2c(C)ccc(C)c2n1`, for which the Inhibition in the test on Staphylococcus aureus is 0.21%; with Acinetobacter baumannii, 1.08%; with Escherichia coli, 3.82%; in the test with Klebsiella pneumoniae, 5.25%; with Candida albicans, 0.13%; in the test with Cryptococcus neoformans it was -9.44%.

In the case of `NC(=N\c1ccc(N)cc1)/C(N)=N/c1ccc(N)cc1`, the Inhibition in the test on Staphylococcus aureus is -1.65%; in the test with Acinetobacter baumannii it was -17.09%; with Escherichia coli it was 7.03%; with Klebsiella pneumoniae, 7.69%; with Candida albicans, 0.22%; in the test on Cryptococcus neoformans, -12.28%.

`O=[N+]([O-])c1ccccc1CSc1nc(O)c2nc[nH]c2n1`: the Inhibition was 26.98% with Staphylococcus aureus; 9.09% with Acinetobacter baumannii; 5.06% in the test with Escherichia coli; 15.06% with Klebsiella pneumoniae; 1% with Candida albicans; -13.62% in the test on Cryptococcus neoformans.

In the case of `Cc1ccc(C2C=CC(C#N)=CN2Cc2ccccc2)cc1` (centres undefined), the Inhibition is 18.9% in the test with Staphylococcus aureus; -15.76% with Acinetobacter baumannii; 11.73% with Escherichia coli; 11.58% in the test on Klebsiella pneumoniae; -1.48% in the test with Candida albicans; -7.94% in the test on Cryptococcus neoformans.

`COC(=O)C1(C(=O)OC)C2C(=O)C3C(C21)C3(C(=O)OC(C)(C)C)C(=O)OC(C)(C)C` (centres undefined): the Inhibition in the test on Staphylococcus aureus was 5.34%; with Acinetobacter baumannii it was -10.49%; in the test with Escherichia coli it was 12.49%; with Klebsiella pneumoniae, 9.29%; in the test on Candida albicans it was 0.63%; with Cryptococcus neoformans, -1.86%.

In the case of `COc1cc([N+](=O)[O-])ccc1NC(=O)Oc1ccc(NC(C)=O)cc1`, the Inhibition in the test with Staphylococcus aureus is 1.87%; in the test on Acinetobacter baumannii, 5.68%; in the test with Escherichia coli it was 0.56%; with Klebsiella pneumoniae, 4.62%; with Candida albicans, 0.51%; in the test with Cryptococcus neoformans it was -16.29%.

Regarding `N#CC1C(=O)NC(=O)C(C#N)C12CCCC(C(F)(F)F)C2` (centres undefined), the Inhibition in the test on Staphylococcus aureus is 7.59%; with Acinetobacter baumannii it was 8.61%; in the test on Escherichia coli, -6.62%; in the test with Klebsiella pneumoniae, 4.19%; in the test on Candida albicans, 1.89%; in the test with Cryptococcus neoformans, -0.69%.

`CCCCCC(=O)C(=O)c1ccc(O)cc1O`: the Inhibition in the test on Staphylococcus aureus was 10.4%; in the test with Acinetobacter baumannii, 8.8%; in the test with Escherichia coli it was -2.2%; in the test with Klebsiella pneumoniae, 16.02%; with Candida albicans, 6.66%; in the test with Cryptococcus neoformans, -6.56%.

On to `CCOC(=O)Nc1ccc2[nH]c(-c3cscn3)nc2c1`, for which the Inhibition was 14.96% in the test on Staphylococcus aureus; -19.41% with Acinetobacter baumannii; 13.31% with Escherichia coli; 4.63% with Klebsiella pneumoniae; -2.03% with Candida albicans; -11.31% in the test on Cryptococcus neoformans.

On to `N=C(N)n1c(N)nc2ccccc2c1=O`, for which the Inhibition in the test on Staphylococcus aureus was -3.84%; in the test with Acinetobacter baumannii, 11.96%; with Escherichia coli it was 12.39%; in the test with Klebsiella pneumoniae, 5.57%; with Candida albicans, 0.23%; in the test with Cryptococcus neoformans, -13.19%.

As for `CN(C)c1ccc(/C=C/C(=O)c2cc(Cl)ccc2O)cc1`, the Inhibition in the test on Staphylococcus aureus is 14.9%; in the test with Acinetobacter baumannii, -19.64%; in the test with Escherichia coli it was 10.48%; in the test with Klebsiella pneumoniae it was 1%; in the test on Candida albicans it was 8.13%; in the test on Cryptococcus neoformans it was -6.08%.

Regarding `CN(C)Cc1c[nH]c2nccnc12`, the Inhibition is 11.84% in the test with Staphylococcus aureus; -4.46% with Acinetobacter baumannii; 11.46% with Escherichia coli; 8.34% with Klebsiella pneumoniae; 0.19% in the test with Candida albicans; 2.55% in the test with Cryptococcus neoformans.

As to `Br.CN(C)c1n/c(=N/Cc2ccco2)ss1`, the Inhibition in the test on Staphylococcus aureus was 15.96%; with Acinetobacter baumannii it was 6%; with Escherichia coli, 7.56%; in the test with Klebsiella pneumoniae, 27.1%; in the test with Candida albicans, 6.89%; with Cryptococcus neoformans, -13.39%.

In the case of `Clc1cc2c(nn1)Nc1ccccc1S2`, the Inhibition in the test on Staphylococcus aureus was -2.08%; with Acinetobacter baumannii it was 9.37%; in the test with Escherichia coli, 10.31%; with Klebsiella pneumoniae, 10.14%; in the test on Candida albicans, 0.32%; with Cryptococcus neoformans, -16.64%.

As to `C=CCNC(=S)N1CCN(c2ccccc2Cl)CC1`, the Inhibition in the test on Staphylococcus aureus is 6.69%; with Acinetobacter baumannii, 9.34%; in the test on Escherichia coli, -14.86%; in the test on Klebsiella pneumoniae, 17.35%; in the test on Candida albicans, 32.7%; in the test with Cryptococcus neoformans, -0.57%.

Take `Oc1ccccc1-c1nnco1` [FENADIAZOLE]: the Inhibition in the test on Staphylococcus aureus is 4.3%; in the test on Acinetobacter baumannii it was -3.75%; with Escherichia coli, 4.12%; in the test with Klebsiella pneumoniae it was 8.02%; with Candida albicans it was 0.92%; in the test on Cryptococcus neoformans it was -7.26%.

For `COC(=O)CC1(C(=O)OC)Nc2cc(Cl)c(Cl)cc2S(=O)(=O)N1O` (centres undefined), the Inhibition in the test on Staphylococcus aureus came to 8.27%; in the test on Acinetobacter baumannii, 11.98%; in the test on Escherichia coli, 7.08%; in the test with Klebsiella pneumoniae, 10.44%; in the test on Candida albicans it was 3.58%; in the test with Cryptococcus neoformans it was 3.59%.

The values above are taken from ChEMBL document CHEMBL4296182, “CO-ADD screening of NIH NCI Diversity Set V”.
